For 51 molecules, INHIBITION results are on record in ChEMBL document CHEMBL4513216, “Probing the Open Global Health Chemical Diversity Library for Multistage-Active Starting Points for Next-Generation Antimalarials” (ACS Infect Dis, 2020).

The campaign covered roughly 69,000 compounds. About 8,600 (12%) showed an effect of 50% or more. For the sample, strong results were picked, then their nearest neighbours and some compounds at random.

The test concerns Plasmodium berghei. As to the kind of experiment: Screen against P. berghei liver stage (PbLuc), transformed with Luciferase, at 10uM. The class given is functional, HepG2. The settings on record: tested at 10 uM.
Take `NC(=O)c1cnn2c1NCC(CNCCCc1ccccc1)C2` (stereo unspecified): the INHIBITION is 6.35%.
Consider `Cc1ccccc1-n1c(O)cc(C)c(C#N)c1=O`, for which the INHIBITION stood at 3.84%.
Take `CCc1c(C)sc2nc3n(CCN4CCOCC4)nc(SC)n3c(=O)c12`: the INHIBITION is reported as 17.7%.
As for `Cc1cncc(C2CCCN(Cc3ccncc3)C2)n1` (stereo unspecified), the INHIBITION came out at 60.4%.
Next, `O=C(c1cccnc1)N1Cc2nccn2CC(COc2cccnc2)C1` (stereo unspecified): 9.51%.
For `CC1CCCN(Cc2ccnc(-c3cccnc3)n2)C1` (stereo unspecified), the INHIBITION is -6.92%.
`Cc1nc(CN2CCC3(CC2)C(=O)N(C)CCN3C)cs1`: the INHIBITION is listed as 31.5%.
For `c1ccc2c(c1)CC(N1CCCN(Cc3cccc4nonc34)CC1)C2`, the INHIBITION worked out at 49%.
For `CCC(C)NC(=O)CCn1ccc(C)n1` (stereo unspecified), the INHIBITION is on record as -5.77%.
Regarding `Cc1ccc(S(=O)(=O)N2CSCC2C(=O)NCC(F)(F)F)cc1C` (stereo unspecified), the INHIBITION worked out at -27.9%.
For `CC(C)c1nnc2n1CCN(CCC(=O)Nc1sccc1C#N)C2`, the INHIBITION was determined as 5.7%.
`Cc1cn2c(n1)C(CNCC1=Cc3cc(Cl)ccc3OC1)CCC2` (stereo unspecified): the INHIBITION is on record as 90.2%.
As to `O=S1(=O)NC(C2CCCN(S(=O)(=O)N3CCCC3)C2)=Nc2ccccc21` (stereo unspecified), the INHIBITION is 4.535%.
Turning to `O=C(O)Cn1nc(C2CC2)c2c(-c3cccs3)ccnc21`, the INHIBITION is given as 11.6%.
For the molecule `CCS(=O)(=O)c1ccccc1N1CCC(NC(=O)C(C)C)CC1`, the INHIBITION is given as -25.8%.
Next, `CC(C)(C)C(=O)NCCCC(=O)NC(C)(C)c1ccc2c(c1)OCO2`: 27.4%; `CC1CCN(CCNCc2cc(-c3ccccc3)cn3nnnc23)CC1`: 23.2%.
For `Cc1ccc(CN2CC(C(=O)NCC3CC3)C3(CCOCC3)C2)s1` (stereo unspecified), the INHIBITION is -18.5%.
As to `CC(NC(=O)NC1CCN(Cc2ccncc2)CC1)c1ccccc1F` (stereo unspecified), the INHIBITION came out at 68.9%.
Then `FC(F)(F)c1n[nH]c2c1CN(Cc1cn3ccccc3n1)CC2`, with 49.1%; and `CC(C)Nc1nc(-c2ccccc2)nc2c1CCN(C(=O)C1CC1)CC2`, with 73.8%; and `O=C(c1cscn1)N1CCO[C@H]2[C@@H](Oc3ccccn3)CC[C@@H]21`, with 63.8%.
With `CCOCC(=O)N1CCC(C)(c2nccs2)CC1`, the INHIBITION is 38.05%.
`CS(=O)(=O)c1ccc2c(c1)N(C(=O)c1cccc(F)c1)CCC2`: the INHIBITION is 9.63%.
`N#Cc1cccnc1OC1CCN(S(=O)(=O)c2ccc(F)c(Cl)c2)CC1`: the INHIBITION stood at 64.3%.
For the molecule `O=S(=O)(c1cccs1)N1CC[C@@H](O)[C@@H]1Cc1ccncc1`, the INHIBITION was found to be 71.9%.
Regarding `CCS(=O)(=O)CCNc1nc(C2CCCC2)nc2c1cnn2C`, the INHIBITION turned out to be 1.93%.
Next, `Cc1ccc(CN2CC[C@@H]3[C@@H]2CCN3C(=O)Cc2cccs2)o1`: 93.7%; `CC(C)CNC(=O)NC(=O)C(C)Nc1cccc(CN2CCOC2=O)c1` (stereo unspecified): -34.2%.
Turning to `c1cncc(-c2ccc3c(c2)C2(CCNCC2)CC3)c1`, the INHIBITION is reported as 27.5%.
`O=C(NC1CC1)N1CCC2(CC1)C(=O)NCCN2Cc1ccccc1`: the INHIBITION was 30.9%.
As to `CNC(=O)CCc1cc(C)nc(C2CCN(c3cnccn3)CC2)c1`, the INHIBITION is listed as 34.65%.
`O=C(c1ccccn1)N1CCCC2(CCN(c3ccsc3)C2=O)C1` (stereo unspecified): the INHIBITION is 35.6%.
For `C1CC(c2nnc(CN3CCCC3c3noc(C4CC4)n3)o2)C1` (stereo unspecified), the INHIBITION is given as -7.13%.
Then `Cc1nn(C)cc1CN(C)C(=O)c1cnccn1`, with 8.7%.
Take `CCc1ncc(CN2C[C@@H]3CC[C@H]2CN(C(=O)C2CCC2)C3)cn1`: the INHIBITION turned out to be 62.6%.
As to `CNC(=O)c1nc2c(s1)CCN(C(=O)c1cccnc1)CC2`, the INHIBITION was -10.4%.
Take `c1cnnc(N2CCCC2CNCc2csc(-c3ccco3)n2)c1` (stereo unspecified): the INHIBITION was 31.95%.
For the molecule `Cc1cnn(CCNCC(=O)NC(C)c2ccc3c(c2)OCCO3)c1` (stereo unspecified), the INHIBITION is reported as 8.64%.
As for `Cc1nn(C2CCCCC2)c2nc(C(C)(C)CN3CCOCC3)[nH]c12`, the INHIBITION was found to be -16.9%.
For the molecule `Cc1cccc(C2CCCCCN2C(=O)c2cn(CC(N)=O)nn2)c1` (stereo unspecified), the INHIBITION is listed as -15.245%.
Next, `COC1CCN(C(=O)c2cc(-c3ccc(Cl)cc3)on2)CC1`: -55.6%; `Cc1cc(C)cc(OCCN(C)Cc2ccc(S(=O)(=O)N(C)C)o2)c1`: 7.39%; `Cc1nc(CN2C(=O)CC[C@@H]3[C@H]2CCN3C2CCOCC2)cs1`: 50%.
Next, `CCOC(=O)N1[C@@H](c2ccco2)[C@@H](C(=O)NC)C[C@]12CCCCNC2=O`: 42.7%; `Cn1cc(NC(=O)NC2CCCN(c3ccccc3Cl)C2=O)cn1` (stereo unspecified): 24.8%.
On to `COCCC(=O)N(CCC#N)c1ccc(C)c(C)c1`, for which the INHIBITION came to 27%.
Take `Cc1cnc(C(=O)NCc2ccc3c(c2)CCCN3C)cn1`: the INHIBITION came out at 19.6%.
As for `Cc1nc(N2CCCC2)nc2c1CCN(Cc1ccoc1)CC2`, the INHIBITION is 8.03%.
As for `Cc1ccc2c(c1)N(C(=O)c1cc[nH]c(=O)c1)CC(C)O2` (stereo unspecified), the INHIBITION is 19.3%.
As for `O=C(NCC1CCCCC1)N1C[C@@H]2C[C@@H]1CN2`, the INHIBITION was 9.97%.
